PubChem BioAssay (EPA / NIEHS)
Where “and” joins values, the source holds several entries; their conditions need not be identical. Equal entries are not always repeated. Calls of active or inactive are those of the source. The calls were made as follows: active = hit-call score of the fitted dose curve at least 0.9, where 1 is the maximum; inactive = score below 0.9.

Key:
[1] = read-out: Tissue plasminogen activator (tPA), PLAT (gene 5327); test: BSK_BE3C_tPA: BioMAP Diversity Plus: BE3C Assay for Tissue plasminogen activator (tPA) Biomarker Activity (AID 2283041); details: primary human bronchial epithelial cells; actives raise or lower the signal;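 as to outcome: tPA level quantified by ELISA one day after compound addition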
Procedure, shortened: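 Primary human bronchial epithelial cells in the BE3C system, exposed to compound for 24 h. tPA was quantified by ELISA; DMSO served as baseline, with gain or loss of signal fitted. Cytotoxicity checked in parallel cultures by SRB total-protein staining.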

[2] = read-out: Interleukin-8 (IL8), CXCL8 (gene 3576); test: BSK_CASM3C_IL8: BioMAP Diversity Plus: CASM3C Assay for Interleukin-8 (IL8) Biomarker Activity (AID 2283042); details: primary human coronary artery smooth muscle cells; actives raise or lower the signal;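 also: IL-8 protein level quantified by ELISA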
[3] = read-out: Human Leukocyte Antigen - DR isotype (HLADR), HLA-DRA (gene 3122); test: BSK_CASM3C_HLADR: BioMAP Diversity Plus: CASM3C Assay for Human Leukocyte Antigen - DR isotype (HLADR) Biomarker Activity (AID 2283043); details: primary human coronary artery smooth muscle cells; actives raise or lower the signal;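 also: cell-surface HLA-DR protein level quantified by ELISA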
[4] = read-out: Macrophage colony-stimulating factor (MCSF), CSF1 (gene 1435); test: BSK_CASM3C_MCSF: BioMAP Diversity Plus: CASM3C Assay for Macrophage colony-stimulating factor (MCSF) Biomarker Activity (AID 2283044); details: primary human coronary artery smooth muscle cells; actives raise or lower the signal;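 also: M-CSF protein amount quantified by ELISA after 24 h exposure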
[5] = read-out: Low-density lipoprotein receptor (LDLR), LDLR (gene 3949); test: BSK_CASM3C_LDLR: BioMAP Diversity Plus: CASM3C Assay for Low-density lipoprotein receptor (LDLR) Biomarker Activity (AID 2283045); details: primary human coronary artery smooth muscle cells; actives raise or lower the signal;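 also: LDLR protein level on the cell surface quantified by ELISA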
[6] = read-out: Monocyte Chemoattractant Protein-1 (MCP1), CCL2 (gene 6347); test: BSK_CASM3C_MCP1: BioMAP Diversity Plus: CASM3C Assay for Monocyte Chemoattractant Protein-1 (MCP1) Biomarker Activity (AID 2283046); details: primary human coronary artery smooth muscle cells; actives raise or lower the signal;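 also: MCP-1 level quantified by ELISA 24 h after dosing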
[7] = BSK_CASM3C_Proliferation: Cell Proliferation Assessment in the BioMAP Diversity Plus: CASM3C Assay (AID 2283047); details: primary human coronary artery smooth muscle cells;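 also: sulforhodamine B total protein stain as relative cell number at 560 nm; sub-confluent cells exposed 48 h before staining; fitted both ways against DMSO so gain or loss of cell number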
[8] = read-out: Monokine induced gamma interferon (MIG), CXCL9 (gene 4283); test: BSK_CASM3C_MIG: BioMAP Diversity Plus: CASM3C Assay for Monokine induced gamma interferon (MIG) Biomarker Activity (AID 2283048); details: primary human coronary artery smooth muscle cells; actives raise or lower the signal;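 also: MIG protein level measured by ELISA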
[9] = read-out: serum amyloid A (SAA), SAA1 (gene 6288); test: BSK_CASM3C_SAA: BioMAP Diversity Plus: CASM3C Assay for serum amyloid A (SAA) Biomarker Activity (AID 2283049); details: primary human coronary artery smooth muscle cells; actives raise or lower the signal;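 also: SAA protein level quantified by ELISA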
[10] = BSK_CASM3C_SRB: Viability Assessment in the BioMAP Diversity Plus: CASM3C Assay (AID 2283050); details: primary human coronary artery smooth muscle cells

Row | Structure (SMILES) | outcome [1] | outcome [2] | outcome [3] | outcome [4] | outcome [5] | outcome [6] | AC50 [7] | outcome [8] | outcome [9] | outcome [10] | outcome [7] | AC50 [3] | AC50 [4] | AC50 [6] | AC50 [8] | AC50 [9] | AC50 [10] | AC50 [1] | AC50 [5]
1 | CCOC(=O)C(C#N)=C(c1ccccc1)c1ccccc1 | inactive | inactive | inactive | inactive | inactive | inactive | 12.8 µM (active) and 3.97 µM (active) | inactive | inactive | inactive | – | – | – | – | – | – | – | – | –
2 | COc1cc(Cl)c(OC)cc1N | inactive | inactive | inactive | inactive | inactive | inactive | – | inactive | inactive | inactive | inactive | – | – | – | – | – | – | – | –
3 | CN(c1nccc(=O)[nH]1)C1CCN(c2nc3ccccc3n2Cc2ccc(F)cc2)CC1 | inactive | inactive | inactive | inactive | inactive | inactive | – | inactive | inactive | inactive | inactive | – | – | – | – | – | – | – | –
4 | Clc1cc(Cl)c(-c2c(Cl)c(Cl)cc(Cl)c2Cl)cc1Cl | inactive | inactive | inactive | inactive | inactive | inactive | 0.023 µM (active) | inactive | inactive | inactive | – | – | – | – | – | – | – | – | –
5 | Oc1c(Cl)cc(Cl)c(Cl)c1Cc1c(O)c(Cl)cc(Cl)c1Cl | inactive | inactive | – | – | inactive | – | 5.37 µM (active) | – | – | – | – | 2.28 µM (active) | 8.79 µM (active) | 30.7 µM (active) | 19.8 µM (active) | 3.97 µM (active) | 7.17 µM (active) | – | –
6 | c1ccc(CCc2ccccc2)cc1 | – | inactive | – | – | – | – | – | inactive | – | – | inactive | 29 µM (active) | 29.5 µM (active) | 33.1 µM (active) | – | 26.4 µM (active) | 29.1 µM (active) | 30.6 µM (active) | 30.6 µM (active)
7 | CS(=O)(=O)c1ccc(C2=C(c3ccccc3)C(=O)OC2)cc1 | inactive | inactive | inactive | inactive | inactive | inactive | – | inactive | inactive | inactive | inactive | – | – | – | – | – | – | – | –
8 | CC=Cc1ccc(OCC)c(O)c1 | inactive | inactive | inactive | inactive | inactive | inactive | – | inactive | inactive | inactive | inactive | – | – | – | – | – | – | – | –
9 | CC(C=O)Cc1ccc(C(C)(C)C)cc1 (stereo not given) | – | inactive | – | – | inactive | – | 32.3 µM (active) | – | inactive | – | – | 28.8 µM (active) | 27.5 µM (active) | 30.6 µM (active) | 30.7 µM (active) | – | 31.3 µM (active) | 24.8 µM (active) | –
10 | c1ccc2cc(Nc3ccc(Nc4ccc5ccccc5c4)cc3)ccc2c1 | inactive | inactive | inactive | inactive | inactive | inactive | – | inactive | inactive | inactive | inactive | – | – | – | – | – | – | – | –
